Bioassay records (PubChem)
Sampled rows, rich in hits. Any-hit rate of the full collection: about 5.2%.
Sfp inh = blocks B. subtilis Sfp PPTase activity; Q9F4F7; Biochemical Sfp PPTase activity, qHTS; Potency, µM, inactives show largest response in the series, negative = inhibition, most hits filed as inhibitors; actives 3.5% (n = 310,000); AID 1490;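 further: the enzyme is Sfp with the accession as filed and its product quenches rhodamine fluorescence; 0% = enzyme reaction without inhibitor and -100% = no enzyme wells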
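Fluorescence-quenching assay: 15 nM Sfp-PPTase preincubated 15 min at room temperature with compound, then 5 uM rhodamine-CoA and 12.5 uM BHQ-2-labelled YbbR peptide added. Fluorescence (ex 525/em 598 nm) read at start and after 30 min; difference gives rate.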
rTrxR1 inhibitor = inhibitors of rat thioredoxin reductase 1; AID 588453; O89049; actives 1% (n = 390,000); Potency, µM (doses to about 114 µM), for inactives: at the highest dose activity change, negative = inhibition, most hits filed as inhibitors; recombinant rTrxR1, NADPH fluorescence consumption, selenite substrate; further: nearly all actives have a fitted effect of over 65% in size
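Rat TrxR1 (90 nM in the dispensed reagent) was pre-reduced with 400 uM NADPH for 5 min at room temperature, then incubated with compound for 15 min. After 400 uM selenite was added, NADPH fluorescence (Ex 340/Em 450 nm) was followed for 8 min.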
IDH1 R132H inh = human IDH1 R132H inhibition; O75874; IDH1-R132H enzyme, NADPH consumption, diaphorase/resazurin fluorescence; Potency, µM (series often up to 76.6 µM), for inactives: at the top dose activity change, negative = inhibition, actives largely listed as inhibitors; actives 0.093% (n = 390,000); AID 602179; further: nearly all actives have a fitted effect of over 65% in size
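IDH1-R132H (0.5 ug/mL dispensed) in pH 7.5 Tris buffer was preincubated 30 min with compound, then given a substrate mix of 0.016 mM NADPH and 2 mM alpha-KG for 80 min at room temperature; remaining NADPH was read by diaphorase/resazurin fluorescence.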
VDR inh = vitamin D3 receptor (human) inhibition; Potency, µM, without a hit: max response, negative = inhibition, actives largely listed as inhibitors; VDR-SRC2-3 peptide fluorescence polarization, 2 h; AID 504847; P11473; actives 0.93% (n = 400,000)
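After 23 nl compound addition and a short centrifugation, plates sat for 2 hours at ambient temperature; polarization of fluorescence then indicated loss of VDR binding to peptide SRC2-3.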
PLK1 PBD inh = inhibitors of human PLK1 polo-box domain binding; Plk1 PBD binding of FITC phosphopeptide, fluorescence polarization; Potency, µM, for the others: max response, negative = inhibition, actives largely listed as inhibitors; AID 720504; actives 2.8% (n = 360,000); P53350; further: series mostly up to about 57 µM; nearly all actives have a fitted effect of over 65% in size
Target sequence (P53350 whole entry, looked up, the tested form may be a part): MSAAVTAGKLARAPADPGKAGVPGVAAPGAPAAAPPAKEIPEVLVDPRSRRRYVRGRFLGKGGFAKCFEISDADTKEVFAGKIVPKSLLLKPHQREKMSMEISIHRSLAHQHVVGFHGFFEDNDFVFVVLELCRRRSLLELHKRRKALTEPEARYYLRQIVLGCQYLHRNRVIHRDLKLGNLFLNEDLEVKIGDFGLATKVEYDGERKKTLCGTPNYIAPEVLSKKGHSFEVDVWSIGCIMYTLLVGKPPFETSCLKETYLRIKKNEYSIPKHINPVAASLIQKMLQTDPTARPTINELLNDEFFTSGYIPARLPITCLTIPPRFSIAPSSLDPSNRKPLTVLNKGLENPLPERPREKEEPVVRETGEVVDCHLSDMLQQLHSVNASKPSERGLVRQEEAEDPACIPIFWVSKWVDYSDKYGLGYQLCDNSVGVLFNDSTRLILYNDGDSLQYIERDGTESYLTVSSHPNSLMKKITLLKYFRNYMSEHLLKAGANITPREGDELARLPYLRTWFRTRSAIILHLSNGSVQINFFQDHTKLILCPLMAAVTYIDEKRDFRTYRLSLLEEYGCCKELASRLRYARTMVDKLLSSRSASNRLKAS
TrxR1 substrate = rat thioredoxin reductase 1 substrate activity; O89049; purified TrxR1 substrate turnover, NADPH consumption readout; Potency, µM (top dose mostly 114 µM), without a hit: top-dose activity change, negative = substrate turnover; actives 0.01% (n = 390,000); further: nearly all actives have a fitted effect of over 50% in size
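Rat TrxR1, dispensed at 90 nM, was prereduced with 400 uM NADPH (final) for 5 min at ~22 deg C, then incubated with compound 15 min before 400 uM selenite. A first-read NADPH fluorescence drop versus no-compound background flagged substrates.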
* = called active by the depositor; ! = not confirmed by another sample; [ ] = another dose, or the depositor's remark. The call rests on the fitted dose curve; in most records, active means well fitted curve in the direction sought with a large enough effect; inconclusive means small, poorly fitted or top-dose-only effect, or another doubt; inactive means no such curve, though single readings can be large; an effect the other way counts as inactive or inconclusive. Unless noted, on the % scale 0 is the no-effect control and ±100 the full control effect; potency means the concentration at half of the fitted maximal effect.

Results for CCCCCCC1(C)NC(=O)N(C(C)C(=O)Nc2ccc(N3CCOCC3)cc2)C1=O (stereo not drawn) ?
rTrxR1 inhibitor: 12%; IDH1 R132H inh: 12%; VDR inh: 9%; PLK1 PBD inh: -1%; TrxR1 substrate: -1%

Results for O=c1[nH]c(-c2ccncc2)nc2ccccc12 ?
Sfp inh: 14µM*; rTrxR1 inhibitor: 0%; IDH1 R132H inh: 9%; VDR inh: 79µM*; PLK1 PBD inh: 5.3µM*; TrxR1 substrate: 1%

How did C=CCn1c(SC(F)F)nc2scc(-c3ccco3)c2c1=O do in these assays?
Sfp inh: inconclusive; rTrxR1 inhibitor: 2%; IDH1 R132H inh: 1%; VDR inh: inconclusive; PLK1 PBD inh: -11%; TrxR1 substrate: 6%

What do the screens show for `Cc1cc(C)c2nc(N3C(=O)C(O)=C(C(=O)c4ccco4)C3c3ccc(O)cc3)sc2c1` (stereo not drawn)?
rTrxR1 inhibitor: -20%; IDH1 R132H inh: 46µM*; VDR inh: 79µM*; PLK1 PBD inh: 19µM*; TrxR1 substrate: -2%

Results for S=C(c1ccccc1)N1CCN(c2ccccc2)CC1 ?
rTrxR1 inhibitor: 13%[57.1 µM]; IDH1 R132H inh: 9%; VDR inh: -12%; PLK1 PBD inh: 27µM*; TrxR1 substrate: 11%[57.1 µM]

Results for COC(=O)COc1ccc(NC(=O)Cn2nc(-c3ccccc3)c3ccccc3c2=O)cc1 ?
Sfp inh: 6%; rTrxR1 inhibitor: 20%; IDH1 R132H inh: 8%; VDR inh: -28%; PLK1 PBD inh: 27µM*; TrxR1 substrate: 7%

Results for NS(=O)(=O)c1ccc(NC(=S)N2CCC(O)CC2)cc1 ?
Sfp inh: 45µM*; rTrxR1 inhibitor: 13%[57.1 µM]; IDH1 R132H inh: 6%; VDR inh: -20%; PLK1 PBD inh: inconclusive; TrxR1 substrate: -17%[57.1 µM]

How did S=c1[nH]nc(COc2ccc3c(c2)OCO3)n1-c1ccccc1 do in these assays?
Sfp inh: 40µM*; rTrxR1 inhibitor: -30%; IDH1 R132H inh: 7%; VDR inh: -3%; PLK1 PBD inh: -10%; TrxR1 substrate: -10%

What do the screens show for `Cc1cccc(CNc2ccnc(-c3cccc(C#N)c3)n2)c1`?
Sfp inh: -4%; VDR inh: -19%

Results for CCOC(=O)C1CCCN(C(=O)Cn2cnc3c2c(=O)n(C)c(=O)n3C)C1 (stereo not drawn) ?
Sfp inh: 9%; rTrxR1 inhibitor: 2%[57.1 µM]; IDH1 R132H inh: 2%; VDR inh: 8%; PLK1 PBD inh: -6%; TrxR1 substrate: -3%[57.1 µM]

How did N#CC1=C2SCN(C3CCCCC3)CN2C(=O)CC1c1ccc(F)cc1 (stereo not drawn) do in these assays?
rTrxR1 inhibitor: -26%; IDH1 R132H inh: 56%; VDR inh: 18µM*; TrxR1 substrate: -12%

Results for CCOC(=O)N1CCc2c(sc3c2c(=O)n(CCc2ccccc2)c(=O)n3Cc2ccc(C)cc2C)C1 ?
rTrxR1 inhibitor: 8%; IDH1 R132H inh: 0%; VDR inh: -1%; TrxR1 substrate: 1%

What do the screens show for `Cc1cccc(Cn2c(-c3ccc[nH]c3=O)nc3ccccc32)c1`?
Sfp inh: -3%; rTrxR1 inhibitor: 7%; IDH1 R132H inh: -15%; VDR inh: -21%; PLK1 PBD inh: -8%; TrxR1 substrate: 222%

What do the screens show for `Cc1ccc(NC(=O)c2cc(C)nc3ccccc23)c(C)c1`?
Sfp inh: 14%; rTrxR1 inhibitor: 17%; IDH1 R132H inh: 3%; VDR inh: 6%; PLK1 PBD inh: -15%; TrxR1 substrate: 0%

What do the screens show for `Cc1ccc(C)c(NC(=O)CN(C)C(=O)c2oc3c(Cl)cccc3c2C)c1`?
rTrxR1 inhibitor: 10%[57.1 µM]; IDH1 R132H inh: 4%; VDR inh: 5%; PLK1 PBD inh: -3%; TrxR1 substrate: 3%[57.1 µM]

What do the screens show for `COc1cc(OC)c(NC(=O)Nc2ccc3c(c2)N(C)C(=O)c2ccccc2S3)cc1Cl`?
rTrxR1 inhibitor: -10%; IDH1 R132H inh: -3%; VDR inh: -8%; TrxR1 substrate: -6%

What do the screens show for `CCCCN(C)CC(O)Cn1cc(/C=C/C(=O)c2cccs2)c2ccccc21` (stereo not drawn)?
Sfp inh: 20µM*; rTrxR1 inhibitor: -14%; IDH1 R132H inh: 1%; VDR inh: -12%; PLK1 PBD inh: 31%; TrxR1 substrate: 0%

How did CN(C)S(=O)(=O)c1cc(NC(=O)c2cc(=O)c3ccccc3o2)ccc1Cl do in these assays?
Sfp inh: 32µM*; rTrxR1 inhibitor: 13%; IDH1 R132H inh: -10%; VDR inh: 3%; PLK1 PBD inh: -6%; TrxR1 substrate: -3%

How did CCCCCCC[n+]1ccc(/C=C/c2c(C)[nH]c3ccccc23)cc1 do in these assays?
rTrxR1 inhibitor: -20%; TrxR1 substrate: -14%

Results for COCCOC(=O)c1c(C)nc(SCC(=O)Nc2ccc(OC)cc2)c(C#N)c1-c1ccco1 ?
Sfp inh: -7%; rTrxR1 inhibitor: 1%; IDH1 R132H inh: 1%; VDR inh: -12%; PLK1 PBD inh: -14%; TrxR1 substrate: -2%

Results for CC(C)COc1ccc(-c2nn(-c3ccccc3)cc2/C=C2/SC(=S)N(CC(=O)O)C2=O)cc1 ?
Sfp inh: -21%; rTrxR1 inhibitor: -20%; IDH1 R132H inh: -7%; VDR inh: -9%; PLK1 PBD inh: 21µM*; TrxR1 substrate: -18%

How did CC(NC(=O)C(=O)N1CCOCC1)C(c1cccs1)N1CCN(c2ccccc2)CC1 (stereo not drawn) do in these assays?
Sfp inh: 0%; rTrxR1 inhibitor: 10%; IDH1 R132H inh: 15%; VDR inh: -27%; PLK1 PBD inh: 21µM*; TrxR1 substrate: 0%

How did CCOC(=O)c1c(C)n(-c2ccc(F)cc2)c2ccc(O)cc12 do in these assays?
Sfp inh: inconclusive; rTrxR1 inhibitor: 15%; IDH1 R132H inh: 1%; VDR inh: 0%; PLK1 PBD inh: 1%; TrxR1 substrate: 7%

Results for CC(=O)c1ccc(NC(=S)NCCc2ccc(S(N)(=O)=O)cc2)cc1 ?
Sfp inh: 12%; rTrxR1 inhibitor: 13%[57.1 µM]; IDH1 R132H inh: 1%; VDR inh: -1%; PLK1 PBD inh: -19%; TrxR1 substrate: -12%[57.1 µM]

How did O=C(c1cc(COc2ccc(F)cc2Cl)on1)N1CCCCCCC1 do in these assays?
Sfp inh: 0%; rTrxR1 inhibitor: 4%; IDH1 R132H inh: -1%; VDR inh: inconclusive; PLK1 PBD inh: 19µM*; TrxR1 substrate: -5%

What do the screens show for `O=C(COc1ccc(Br)cc1Br)NC(=S)N1CCCc2ccccc21`?
Sfp inh: 56µM*; rTrxR1 inhibitor: 21%; IDH1 R132H inh: 7%; VDR inh: 16%; PLK1 PBD inh: -16%; TrxR1 substrate: 11%

How did CC1(C)OC(=O)N(CC(=O)Nc2cccc(C(F)(F)F)c2)C1(C)O (stereo not drawn) do in these assays?
Sfp inh: inconclusive; rTrxR1 inhibitor: 13%[57.1 µM]; IDH1 R132H inh: 1%; VDR inh: -14%; PLK1 PBD inh: -4%; TrxR1 substrate: 6%[57.1 µM]

Results for Cn1cccc1-c1nc2ccc([N+](=O)[O-])cc2[nH]1 ?
Sfp inh: 79µM*; rTrxR1 inhibitor: 6%; IDH1 R132H inh: 13%; VDR inh: 5%; PLK1 PBD inh: -17%; TrxR1 substrate: -5%

How did COc1cn(CC(=O)Nc2cccc(C)c2)c(CN2CCCCC2)cc1=O do in these assays?
rTrxR1 inhibitor: 17%[57.1 µM]; IDH1 R132H inh: -6%; VDR inh: 8%; TrxR1 substrate: 11%[57.1 µM]
